According to PubChem BioAssay (NCATS):
Results filed as inconclusive are left out. The source made the active and inactive calls. Calls come from the whole dose curve; as a rule, active = well fitted cell-killing curve with a large enough effect; inconclusive = small, poorly fitted or top-dose-only effect; inactive = flat fitted curve, though single readings scatter.

Assay: Cell Viability - SH-SY5Y (AID 544);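 note: 0% = DMSO alone and -100% = 100 µM tamoxifen; nearly all actives have a fitted effect of over 55% in size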
Details: SH-SY5Y neuroblastoma cell viability; at 92.2 µM (top of the series)
Excerpt: NIH Chemical Genomics Center [NCGC]
NIH Molecular Libraries Screening Centers Network [MLSCN]
National Institutes of Environmental Health Sciences [NIEHS]
National Toxicology Program [NTP]
We have developed a 1536-well cell-based assay for quantitative high throughput screening (qHTS) against a number of cell lines to determine in vitro cytotoxicity of small molecules. This particular assay uses the SH-SY5Y cell line which is derived from human neuroblastoma.
NCGC Assay Protocol Summary:
The CellTiter-Glo luminescent cell viability assay (Promega) is a homogeneous method to measure the number of viable cells in culture. The end point readout of this assay is based on quantitation of intracellular ATP, an indicator of metabolic activity, using the luciferase reaction. Luciferase catalyzes the oxidation of beetle Luciferin to oxyluciferin and light in the presence of ATP. The luminescent signal is proportional to amount of ATP present.
Using the CellTiter-Glo luminescent cell viability assay, the amount of cellular ATP was measured in the SH-SY5Y cell line with complete culture medium following compound treatment for 40 hours. The assay was performed in opaque white Kalypsys 1536-well plates. In the screen, tamoxifen and doxorubicin were used as positive controls. Library compounds were measured for their ability to cause acute toxicity in the cell line, as reflected by a decrease in intracellular ATP levels, in a concentration-dependent manner. […] AC50 values were determined from concentration-response data modeled with the standard Hill equation.
qHTS protocol for CellTiter Glo SH-SY5Y cellular assay
[Step] [Parameter] [Value] [Description]
1. Reagent; 5 uL; 1500 SH-SY5Y cells/well
2. Time; 5 hr; 37 °C incubation
4. Controls; 23 nL; Tamoxifen 0.34 uM to 100 uM & Doxorubicin 0.02 nM to 100 uM
5. Time; 40 hr; 37 °C incubation
6. Reagent; 5 uL; CellTiter Glo reagent
7. Time; 20 min; Room Temperature
8. Detection; Luminescence; Viewlux plate reader
Keywords: cell viability, cytotoxicity, SH-SY5Y cell line, luminescence, NTPHTS, NTPHTS_NCGC, NIEHS, EPA, DSSTox, MLSMR, MLSCN, NIH Roadmap, qHTS, NCGC

Structure (SMILES)	viability change, negative = cytotoxic
CC(=O)Nc1ccccc1	-26.9% (inactive)
O=C(O)CCCCC1CCSS1 (stereo unspecified)	-17.1% (inactive)
O=C(c1ccccc1)C(O)c1ccccc1 (stereo unspecified)	-3.66% (inactive)
CC(=O)Nc1cccc(O)c1	15.1% (inactive)
COc1ccc(O)cc1	4.2% (inactive)
FC(F)(F)C(Cl)Br (stereo unspecified)	-0.71% (inactive)
Nc1ccc(S(=O)(=O)c2ccc(N)cc2)cc1	-10.9% (inactive)
CCCCOC(=O)c1ccc(N)cc1	-11.2% (inactive)
CC(=O)Nc1ccc(C(=O)O)cc1	-7.67% (inactive)
CCCCCCCC(=O)OCC(COC(=O)CCCCCCC)OC(=O)CCCCCCC	-12.2% (inactive)
Cc1c(N(C)C)c(=O)n(-c2ccccc2)n1C	-14.6% (inactive)
O=C1C(c2[nH]c3ccccc3c2O)=Nc2ccccc21	-102% (active)
CC(=O)NS(=O)(=O)c1ccc(N)cc1	-13.1% (inactive)
CCCC(O)C(CC)CO (stereo unspecified)	-7.87% (inactive)
Cc1cc(=O)[nH]c(=S)[nH]1	-4.62% (inactive)
CCCCCC(N)=O	-5.16% (inactive)
Cc1cc(C)nc(NS(=O)(=O)c2ccc(N)cc2)n1	-0.461% (inactive)
CCN(CC)C(=O)c1cccc(C)c1	-22.4% (inactive)
CC1CC(OC(=O)c2ccccc2O)CC(C)(C)C1 (stereo unspecified)	-0.877% (inactive)
CC(=O)OCC(COC(C)=O)OC(C)=O	13.4% (inactive)
C=CCNC(N)=S	-6.07% (inactive)
